Test [1] can be described thus: ATG_PBREM_CIS: Attagene CIS-FACTORIAL HepG2 Assay for human Phenobarbital-responsive Enhancer Module (PBREM) (AID 2282955). Particulars: HepG2 PBREM cis-reporter, Attagene multiplexed transcription; actives raise or lower the signal. An outline of the steps:
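Multiplexed cis-reporter readout in human hepatoma HepG2 cells; PBREM-regulated transcript quantified after 24 h exposure by fluorescent RT-PCR fragment analysis. Signal changes up or down fitted relative to DMSO.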

Test [2] in a line: ATG_PXRE_CIS: Attagene CIS-FACTORIAL HepG2 Assay for human Pregnane X Receptor Element (PXRE) (AID 2282957). Particulars: HepG2 Attagene CIS-FACTORIAL PXRE reporter, mRNA; actives raise or lower the signal. An outline of the steps: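 Multiplexed cis-reporter assay in transiently transfected human HepG2 cells; 24 h chemical exposure. Reporter transcripts quantified by RT-PCR with fluorescent labeling and capillary electrophoresis.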

Test [3] is described as follows: ATG_PPRE_CIS: Attagene CIS-FACTORIAL HepG2 Assay for human Peroxisome Proliferator-activated Response Element (PPRE) (AID 2282958). Particulars: HepG2 PPRE cis-element reporter, Attagene transcription factor profiling; actives raise or lower the signal. The gist of the method:
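DMSO served as negative control and baseline for bidirectional curve fitting. Signal came from PPRE-regulated reporter mRNA in HepG2 cells, measured 24 h post-dosing by RT-PCR, 6-FAM primer extension and capillary electrophoresis.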

Test [4] is described as follows: ATG_Sox_CIS: Attagene CIS-FACTORIAL HepG2 Assay for human SRY-box transcription factor (SOX) (AID 2282960). Particulars: HepG2 Attagene cis-factorial SOX reporter, mRNA; actives raise or lower the signal. An outline of the steps: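 Fluorescence-labelled cDNA fragments from reporter transcripts, sized by CE, give the signal. Cells: HepG2, transiently transfected with cis-regulated reporter units. Exposure 24 h; DMSO negative control; bidirectional curve fitting.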

The target of test [5] is Transcription factor Sp1 (Homo sapiens) (UniProt P08047). The experiment in a line: ATG_Sp1_CIS: Attagene CIS-FACTORIAL HepG2 Assay for human Specificity Protein 1 (Sp1) (AID 2282961). Particulars: HepG2 Sp1 cis-reporter transcription, actives raise or lower the signal. An outline of the steps:
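Chemicals are dosed onto HepG2 cells transfected with multiple cis-promoter reporter constructs, and after 24 h reporter RNA is reverse-transcribed, PCR-amplified and resolved by capillary electrophoresis for fluorescence quantitation; activity is scored up or down against DMSO.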

The nature of test [6]: ATG_SREBP_CIS: Attagene CIS-FACTORIAL HepG2 Assay for human Sterol Regulatory Element Binding (SREBP) (AID 2282962). Particulars: HepG2 Attagene cis-factorial SREBP reporter, mRNA; actives raise or lower the signal. The gist of the method:
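HepG2 cells transiently transfected with multiplexed cis-element reporter units report endogenous transcription factor activity. After 24 h of chemical exposure, reporter mRNA was quantified by RT-PCR, 6-FAM labelling, HpaI digestion and capillary electrophoresis; bidirectional fits used DMSO as baseline.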

The target of test [7] is Signal transducer and activator of transcription 3 (Homo sapiens) (UniProt P40763). The experiment in a line: ATG_STAT3_CIS: Attagene CIS-FACTORIAL HepG2 Assay for human Signal Transducer and Activator of Transcription 3 (STAT3) (AID 2282963). Particulars: HepG2, Attagene cis-factorial STAT3 reporter transcription; actives raise or lower the signal. The gist of the method: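 After a 24 h compound incubation, total RNA from MRTU-transfected HepG2 cells was converted to cDNA and reporter sequences PCR-amplified, labelled and profiled by capillary electrophoresis. Gain and loss of signal were referenced to DMSO.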

A short description of test [8]: ATG_TA_CIS: Attagene CIS-FACTORIAL HepG2 Assay for human TA Basal Promoter (AID 2282964). Particulars: HepG2 Attagene CIS-factorial TA basal promoter reporter; actives raise or lower the signal. The gist of the method: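 Steps: transfect HepG2 with MRTUs; dose 24 h; isolate RNA, DNase-treat, reverse-transcribe; PCR and FAM-label reporter cDNA; digest with HpaI 2h at 37 C; run capillary electrophoresis. Activity fitted both directions against DMSO.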

The nature of test [9]: ATG_TAL_CIS: Attagene CIS-FACTORIAL HepG2 Assay for human TAL Basal Promoter (AID 2282966).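 Further: background control endpoint measuring basal TAL promoter reporter mRNA not a specific factor.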 Particulars: HepG2 Attagene cis-factorial TAL promoter reporter; actives raise or lower the signal. An outline of the steps:
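Steps: transfect HepG2 with multiple reporter transcription units; dose 24 h; isolate RNA, reverse-transcribe, PCR-amplify, label with 6-FAM, digest with HpaI; resolve by capillary electrophoresis. Bidirectional fitting against DMSO baseline.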

Test [10] is described as follows: ATG_TGFb_CIS: Attagene CIS-FACTORIAL HepG2 Assay for human Transforming Growth Factor (TGF) (AID 2282967). Particulars: HepG2 Attagene CIS TGFb reporter, mRNA transcription; actives raise or lower the signal. An outline of the steps:
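Cells were dosed for 24 hours, after which total RNA was reverse-transcribed and reporter sequences amplified, labeled and sized by capillary electrophoresis. Activity was fitted in both directions against DMSO.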

Test [11] in a line: ATG_VDRE_CIS: Attagene CIS-FACTORIAL HepG2 Assay for human Vitamin D Receptor Element (VDRE) (AID 2282968). Particulars: HepG2 VDRE cis-reporter transcription, actives raise or lower the signal. An outline of the steps:
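In transiently transfected HepG2 liver cells, gain or loss of reporter mRNA after 24 h exposure is scored relative to DMSO, using fluorescence detection by capillary electrophoresis of RT-PCR products.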

The target in test [12] is Estrogen receptor (Homo sapiens) (UniProt P03372). Description: ATG_ERa_TRANS: Attagene TRANS-FACTORIAL HepG2 Assay for human Estrogen Receptor alpha (ERa) (AID 2282970; active means hit-call score of the fitted dose curve at least 0.9, where 1 is the maximum). Particulars: HepG2 Attagene TRANS ERa GAL4 reporter, mRNA. An outline of the steps:
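Multiplexed cell-based reporter format in HepG2: chimeric ERa-Gal4 protein drives GAL4-UAS reporter transcription. Fluorescent reporter mRNA quantified by capillary electrophoresis 24 hours after dosing; endpoint fitted as signal gain against DMSO.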

Test [13] deals with X-box-binding protein 1 (Homo sapiens) (UniProt P17861). Description: ATG_Xbp1_CIS: Attagene CIS-FACTORIAL HepG2 Assay for human X-box Binding Protein 1 (XBP1) (AID 2282972). Particulars: HepG2 XBP1 cis-element reporter, Attagene multiplex; actives raise or lower the signal. The gist of the method: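 HepG2 cells transiently transfected with cis-regulated multiple reporter transcription units; endogenous transcription factor activity measured 24 hours after chemical dosing. Reporter mRNA quantified by RT-PCR, 6-FAM primer extension, HpaI digestion and capillary electrophoresis; bidirectional fitting versus DMSO.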

Test [14] in a line: ATG_TCF_b_cat_CIS: Attagene CIS-FACTORIAL HepG2 Assay for human T-Cell-Factor with beta-catenin (TCF/b-cat) (AID 2282965). Particulars: HepG2 TCF/beta-catenin cis-reporter transcription, actives raise or lower the signal. The gist of the method:
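Endogenous transcription factor activity is captured through cis-promoter reporter constructs transiently introduced into human HepG2 liver cells. Induced reporter mRNA is measured after 24 h and fitted bidirectionally relative to DMSO.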

Test [15] in a line: ATG_M_19_TRANS: Attagene TRANS-FACTORIAL HepG2 Assay for M19 Transcription Factor (Internal Marker) (AID 2282974; active means hit-call score of the fitted dose curve at least 0.9, where 1 is the maximum). Particulars: HepG2 Attagene TRANS-FACTORIAL M19 internal marker reporter. The gist of the method: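 Multiplexed TRANS format: HepG2 liver cells bearing transient GAL4-UAS reporter units, chemical treatment 24 h, reporter transcripts quantified by RT-PCR plus capillary electrophoresis. DMSO defines baseline.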

Test [16] can be described thus: ATG_RORE_CIS: Attagene CIS-FACTORIAL HepG2 Assay for human RAR-related Orphan Receptor Element (RORE) (AID 2282959). Particulars: HepG2 Attagene cis-factorial RORE reporter, mRNA; actives raise or lower the signal. An outline of the steps: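 Transfect HepG2 with MRTUs; treat 24 h; extract RNA; RT with oligo(dT); PCR with reporter-specific primers; 6-FAM primer extension; HpaI digest 2 h at 37 C; capillary electrophoresis. Fit vs DMSO, bidirectional.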

In test [17] the target is Nuclear receptor subfamily 1 group I member 3 (Homo sapiens) (UniProt Q14994). The experiment in a line: ATG_CAR_TRANS: Attagene TRANS-FACTORIAL HepG2 Assay for human Constitutive Androstane Receptor (CAR) (AID 2282969; active means hit-call score of the fitted dose curve at least 0.9, where 1 is the maximum;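 further: activators raise reporter mRNA above DMSO so AC50 marks induction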). Particulars: HepG2 Attagene TRANS-FACTORIAL CAR reporter. An outline of the steps:
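Readout is reporter mRNA induction, quantified by fluorescent primer extension and capillary electrophoresis after RT-PCR. Cells were HepG2 transiently carrying chimeric NR-Gal4 constructs with GAL4-UAS reporters, treated for 24 h; activity scored upward from DMSO.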

Test [18] in a line: ATG_GAL4_TRANS: Attagene TRANS-FACTORIAL HepG2 Assay for GAL4 (Internal Marker) (AID 2282976; active means hit-call score of the fitted dose curve at least 0.9, where 1 is the maximum). Particulars: HepG2 Attagene TRANS GAL4 internal marker reporter. The gist of the method:
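Liver HepG2 line bearing multiplexed GAL4-UAS reporter constructs; 24 h chemical treatment. Transcripts were quantified as fluorescent fragments on capillary electrophoresis after RT-PCR and HpaI cut, with activity fitted upward from DMSO.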

Test [19] deals with Steroid hormone receptor ERR1 (Homo sapiens) (UniProt P11474). The experiment in a line: ATG_ERRa_TRANS: Attagene TRANS-FACTORIAL HepG2 Assay for human Estrogen-Related Receptor alpha (ERRa) (AID 2282971; active means hit-call score of the fitted dose curve at least 0.9, where 1 is the maximum). Particulars: HepG2 Attagene TRANS reporter, ERRa transactivation. An outline of the steps: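 Signal gain relative to DMSO for an ERRa-Gal4 chimeric receptor, read as reporter mRNA by RT-PCR/capillary electrophoresis. Human HepG2 liver cells, transient multiplex reporter transfection, 24 h chemical exposure.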

Inconclusive results are not listed. Calls of active or inactive are those of the source. How the source made its calls, unless noted: active means hit-call score of the fitted dose curve at least 0.9, where 1 is the maximum; inactive means score below 0.9.

Signal transducer and activator of transcription 3 (Homo sapiens), sequence (P40763 whole entry, looked up): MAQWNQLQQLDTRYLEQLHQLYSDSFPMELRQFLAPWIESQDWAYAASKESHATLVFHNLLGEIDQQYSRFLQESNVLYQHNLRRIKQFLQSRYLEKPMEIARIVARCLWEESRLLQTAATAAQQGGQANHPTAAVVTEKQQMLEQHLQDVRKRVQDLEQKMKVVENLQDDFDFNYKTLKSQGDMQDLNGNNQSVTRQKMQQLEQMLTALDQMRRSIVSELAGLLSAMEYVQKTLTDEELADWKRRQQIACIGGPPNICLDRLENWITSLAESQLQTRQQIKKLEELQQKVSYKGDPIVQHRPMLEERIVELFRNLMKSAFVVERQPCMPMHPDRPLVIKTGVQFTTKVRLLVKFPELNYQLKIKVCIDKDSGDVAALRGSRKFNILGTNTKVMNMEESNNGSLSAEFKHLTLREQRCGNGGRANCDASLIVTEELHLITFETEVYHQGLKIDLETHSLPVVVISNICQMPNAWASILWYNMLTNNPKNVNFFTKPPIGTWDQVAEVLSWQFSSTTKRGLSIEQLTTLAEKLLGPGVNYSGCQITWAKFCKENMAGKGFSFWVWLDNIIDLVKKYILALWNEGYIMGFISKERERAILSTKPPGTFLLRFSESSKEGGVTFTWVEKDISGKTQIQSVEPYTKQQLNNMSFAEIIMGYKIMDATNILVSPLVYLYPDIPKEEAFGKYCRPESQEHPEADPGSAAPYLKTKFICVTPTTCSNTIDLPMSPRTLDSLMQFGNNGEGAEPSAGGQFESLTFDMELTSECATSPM
Estrogen receptor (Homo sapiens), sequence (P03372 whole entry, looked up, the tested form may be a part): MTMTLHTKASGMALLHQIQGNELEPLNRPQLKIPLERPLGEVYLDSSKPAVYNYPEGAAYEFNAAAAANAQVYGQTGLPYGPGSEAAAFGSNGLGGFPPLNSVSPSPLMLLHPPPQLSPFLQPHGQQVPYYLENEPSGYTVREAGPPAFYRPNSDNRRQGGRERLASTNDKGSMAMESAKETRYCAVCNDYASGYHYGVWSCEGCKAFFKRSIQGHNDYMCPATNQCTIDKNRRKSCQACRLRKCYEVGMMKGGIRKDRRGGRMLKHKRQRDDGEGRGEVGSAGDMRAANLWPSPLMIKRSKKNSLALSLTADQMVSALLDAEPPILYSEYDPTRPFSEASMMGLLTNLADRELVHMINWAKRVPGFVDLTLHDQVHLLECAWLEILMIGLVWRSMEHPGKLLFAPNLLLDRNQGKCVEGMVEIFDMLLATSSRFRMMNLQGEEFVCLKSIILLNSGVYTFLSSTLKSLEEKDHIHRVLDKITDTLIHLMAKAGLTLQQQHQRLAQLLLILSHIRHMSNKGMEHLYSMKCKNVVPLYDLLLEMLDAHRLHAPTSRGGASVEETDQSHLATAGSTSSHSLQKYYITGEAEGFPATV
Transcription factor Sp1 (Homo sapiens), sequence (P08047 whole entry, looked up): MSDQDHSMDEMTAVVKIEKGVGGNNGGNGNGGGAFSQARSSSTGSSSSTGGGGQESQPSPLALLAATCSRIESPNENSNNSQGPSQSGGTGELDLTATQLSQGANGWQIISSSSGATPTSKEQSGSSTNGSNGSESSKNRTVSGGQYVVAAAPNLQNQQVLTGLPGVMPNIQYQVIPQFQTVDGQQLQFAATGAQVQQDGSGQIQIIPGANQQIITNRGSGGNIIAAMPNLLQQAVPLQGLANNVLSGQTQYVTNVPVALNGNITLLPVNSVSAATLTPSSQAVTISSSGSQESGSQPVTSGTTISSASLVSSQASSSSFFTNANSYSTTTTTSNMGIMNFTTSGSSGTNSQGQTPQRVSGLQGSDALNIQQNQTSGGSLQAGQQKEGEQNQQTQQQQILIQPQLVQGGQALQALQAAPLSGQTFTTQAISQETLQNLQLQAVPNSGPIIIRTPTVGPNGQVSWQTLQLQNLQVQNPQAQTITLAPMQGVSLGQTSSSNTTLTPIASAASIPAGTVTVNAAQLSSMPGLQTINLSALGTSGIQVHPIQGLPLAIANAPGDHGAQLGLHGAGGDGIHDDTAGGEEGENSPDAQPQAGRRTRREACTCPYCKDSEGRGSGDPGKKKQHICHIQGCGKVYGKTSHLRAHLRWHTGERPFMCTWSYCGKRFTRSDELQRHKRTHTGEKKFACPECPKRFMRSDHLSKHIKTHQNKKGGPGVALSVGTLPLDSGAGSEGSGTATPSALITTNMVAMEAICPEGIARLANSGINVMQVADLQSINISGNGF
X-box-binding protein 1 (Homo sapiens), sequence (P17861 whole entry, looked up): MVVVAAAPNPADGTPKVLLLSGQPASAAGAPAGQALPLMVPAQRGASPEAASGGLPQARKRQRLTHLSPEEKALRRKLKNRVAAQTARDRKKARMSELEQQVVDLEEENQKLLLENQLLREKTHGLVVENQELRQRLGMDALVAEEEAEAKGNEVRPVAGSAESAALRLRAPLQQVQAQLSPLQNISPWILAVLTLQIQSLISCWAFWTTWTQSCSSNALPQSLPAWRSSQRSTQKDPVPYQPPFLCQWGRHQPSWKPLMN
Nuclear receptor subfamily 1 group I member 3 (Homo sapiens), sequence (Q14994 whole entry, looked up, the tested form may be a part): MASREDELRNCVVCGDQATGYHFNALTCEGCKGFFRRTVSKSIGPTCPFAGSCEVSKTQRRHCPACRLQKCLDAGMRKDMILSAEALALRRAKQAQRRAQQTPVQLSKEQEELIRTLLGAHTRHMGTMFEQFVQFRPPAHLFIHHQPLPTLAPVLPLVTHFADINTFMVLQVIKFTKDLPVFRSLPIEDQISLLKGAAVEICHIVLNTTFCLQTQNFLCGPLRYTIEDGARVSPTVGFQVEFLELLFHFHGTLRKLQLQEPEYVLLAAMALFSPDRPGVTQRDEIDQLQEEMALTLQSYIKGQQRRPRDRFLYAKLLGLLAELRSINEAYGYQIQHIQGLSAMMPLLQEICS
Steroid hormone receptor ERR1 (Homo sapiens), sequence (P11474 whole entry, looked up, the tested form may be a part): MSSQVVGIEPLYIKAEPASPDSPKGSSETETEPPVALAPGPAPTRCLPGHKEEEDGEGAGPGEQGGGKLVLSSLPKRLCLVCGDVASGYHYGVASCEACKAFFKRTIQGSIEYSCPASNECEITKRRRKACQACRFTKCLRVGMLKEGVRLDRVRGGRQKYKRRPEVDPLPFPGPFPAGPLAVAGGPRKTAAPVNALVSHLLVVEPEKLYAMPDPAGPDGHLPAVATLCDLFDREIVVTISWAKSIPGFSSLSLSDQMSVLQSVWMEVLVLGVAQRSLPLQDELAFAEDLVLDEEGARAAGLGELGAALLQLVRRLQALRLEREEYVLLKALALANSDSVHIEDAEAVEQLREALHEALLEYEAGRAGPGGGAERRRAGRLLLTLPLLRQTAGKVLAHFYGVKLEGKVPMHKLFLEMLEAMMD

For the molecule `OCCCCC(F)(F)C(F)(F)C(F)(F)C(F)(F)F`, the result in [1], in test [2], in [3], in [4], in [5] and in test [6] was inactive. Also, the result in [7], in test [8], in [9], in test [10], in test [11] and in [12] was inactive. Moreover, the call in test [13] was inactive.

As to `CCCCCC/C=C/CCCCCCCC(=O)O`, the outcome in [1], in test [2], in test [3], in test [4], in [5] and in [6] was inactive. Further, the molecule was classed as inactive in test [7], in [8], in test [14], in test [9], in test [10] and in test [11]. Besides, the result in test [12], in test [13] and in test [15] was inactive.

With `CC(O)C#CC(C)O` (stereo not drawn), the result in test [1], in test [3], in test [16], in test [6], in test [7] and in test [9] was inactive. The outcome in test [10], in test [12] and in test [13] was inactive. The AC50 (usually the concentration giving half of the maximal activity seen) in [2] is 148 µM (active); in test [4] it was 77.1 µM (active); in test [5] it was 73.1 µM (active); in test [14], 99.5 µM (active); in [11], 39.5 µM (active); in test [17], 99.5 µM (active).

As to `Brc1nc2ccccc2s1`, the result in [1], in test [2], in [16], in test [4], in [5] and in test [6] was inactive. Besides, the call in test [7], in [8], in test [14], in test [9], in [10] and in test [11] was inactive. Also, the outcome in [12], in test [13], in [15] and in test [18] was inactive. In [3], the AC50 was 18.1 µM (active).

Regarding `CC(C)Nc1ccc(NC(C)C)c2c1C(=O)c1ccccc1C2=O`, the outcome in [1], in test [3], in [16], in [4], in test [5] and in test [6] was inactive. The molecule was classed as inactive in test [7], in test [8], in test [9], in test [10], in [17] and in [12]. Further, the molecule was called inactive in [13] and in test [18]. Also, the figures for the AC50 in [2] and in test [11] were 0.21 µM (active) and 0.417 µM (active), respectively.

With `OCC(O)CC(F)(F)C(F)(F)C(F)(F)C(F)(F)C(F)(F)C(F)(F)C(F)(F)C(F)(F)F` (stereo not drawn), the outcome in test [1], in test [2], in [3], in test [16], in [4] and in [5] was inactive. Further, the molecule was called inactive in [6], in [7], in [8], in test [14], in [9] and in [10]. Besides, the molecule was called inactive in [19], in [13], in test [15] and in test [18]. Besides, the AC50 in test [12] was 9.15 µM (active).

Source of the values: PubChem BioAssay (EPA / NIEHS).
